Measurements published in PubChem BioAssay (Tox21).
Several values for one entry are separate records, joined by “and”; a condition that tells them apart may be missing. Equal values may be shown once. Records with an inconclusive call do not appear. A call without a number means that no potency is given here. Activity calls are given as the source filed them. Calls follow the shape of the dose curve; as a rule, active = well fitted cell-killing curve with a large enough effect in the repeat runs; inconclusive = weak or mixed curves, or effect the other way; inactive = no such curve, though single readings can be large or run the other way.

Assay: qHTS assay to identify small molecule agonists of the RXR signaling pathway - cell viability counter screen (AID 1159529); also: nearly all actives have a fitted effect of over 50% in size
Details: RXR-alpha-bla HEK293T viability, CellTiter-Glo, 16 h; series mostly up to 76.8 µM
Excerpt: National Center for Advancing Translational Sciences [NCATS]
NIH Chemical Genomics Center [NCGC]
U.S. Environmental Protection Agency [EPA]
National Institutes of Environmental Health Sciences [NIEHS]
National Toxicology Program [NTP]
U.S. Food and Drug Administration [FDA]
The Retinoid X receptor (RXR), a nuclear hormone receptor expressed in liver, spleen, placenta, epidermis, central nervous system. These receptors are able to form homo and heterodimers with other nuclear receptors and due to this heterodimerizing ability, RXR functions as master regulators producing diverse physiological effects. Three subtypes of RXR exist; alpha, beta and gamma. Retinoid X receptor alpha (RXR-alpha) has potential roles in metabolic signaling pathways, skin alopecia, dermal cysts, cardiac development, insulin sensitization etc. Therefore screening environmental chemicals on RXR-alpha signaling can be used for the studies focused on such therapeutic applications. For quantification of RXR-alpha ligands signaling, GeneBLAzer RXR alpha-UAS-bla HEK 293T (Life Technologies, Carlsbad, CA) cells containing a beta-lactamase reporter-gene under control of Retinoid X receptor-alpha response element were used to screen Tox21 10K library. The cytotoxicity of the Tox21 compound library against the RXR-alpha HEK 293T cell line was tested in parallel by measuring cell viability using CellTiter-Glo assay (Promega Corporation, Madison, WI) in the same wells.
Tox21 Assay Protocol Summary:
RXR-alpha HEK 293T cells were dispensed at 2,000 cells/6 uL of assay medium containing 2% charcoal-stripped FBS using a Multidrop Combi (ThermoFisher Scientific, Waltham, MA) dispenser. The assay was performed in black wall/clear-bottom 1536-well plates (Greiner Bio-One North America Inc. Monroe, NC). Tetraoctyl ammonium bromide was used as a positive control in the cytotoxicity screen. After the assay plates were incubated at 37 C and 5% CO2 for 5 hr, 23 nL of compounds dissolved in DMSO, positive control or DMSO only were transferred to the assay plate by a Pintool station (Kalypsys, San Diego, CA). The assay plates were incubated at 37 C and 5% CO2 for 16 hr. One uL of LiveBLAzer B/G FRET substrate (Life Technologies) was added using a Flying Reagent Dispenser (FRD) (Aurora Discovery, San Diego, CA) and the plates were incubated at room temperature for 2 hr. Fluorescence intensity (405 nm excitation, 460/530 nm emission) was measured using an Envision plate reader (PerkinElmer, Shelton, CT). For cytotoxicity, 4 uL/well of CellTiter-Glo reagent was added into the assay plates using an FRD. After 30 min incubation at room temperature, the luminescence intensity was measured using a ViewLux plate reader (PerkinElmer).
Potency is read from the fitted curve at half-maximal effect.

Compound	Potency	activity change, negative = cytotoxicity
CC(N=C(NC#N)Nc1ccncc1)C(C)(C)C (stereo not given)	inactive	
CCOC(=O)c1ccc(C2CCC(NC[C@H](O)COc3ccc(O)c(NS(C)(=O)=O)c3)CC2)cc1 (stereo not given in full)	10.1 µM (active)	
CC(C)Cn1cnc2c(N)nc3ccccc3c21		1.15% [at 15.8 µM] (inactive)
Clc1ccnc(Cl)n1	inactive	
CCCCC(CC)CN1CN(CC(CC)CCCC)CC(C)(N)C1 (stereo not given)	inactive	
O=c1c(O)c(-c2ccc(O)cc2O)oc2cc(O)cc(O)c12	inactive	
CC1(C)[C@@H](O)CC[C@]2(C)[C@H]3C(=O)C=C4[C@@H]5C[C@@](C)(C(=O)O)CC[C@]5(C)CC[C@@]4(C)[C@]3(C)CC[C@@H]12	inactive	
Nc1ccc(C(=O)O)c(O)c1	inactive	
CCCC(=O)OCOC(=O)C1=C(C)NC(C)=C(C(=O)OC)C1c1cccc(Cl)c1Cl (stereo not given)	inactive	
C1CCC(SSC2CCCCC2)CC1	inactive	
CC(C)=CCC1=C(O)c2ccccc2C(=O)C1=O	inactive	
CCN(CC)c1ccc2c(-c3ccc(S(=O)(=O)O)cc3S(=O)(=O)[O-])c3ccc(=[N+](CC)CC)cc-3oc2c1	inactive	
Oc1c(I)cc(Cl)c2cccnc12	1.09 µM (active)	
C=Cc1ccccc1C=C	inactive	
O=c1oc2cc(O)ccc2c2oc3cc(O)ccc3c12	inactive	
CCCCNS(=O)(=O)c1ccc(C)cc1	inactive	
CC(C)NC[C@@H](O)COc1ccc(CC(N)=O)cc1	inactive	
COc1ccc(NC(=O)CC(C)=O)cc1	inactive	
CCC(CC)C(C)CCOC(C)=O (stereo not given)	inactive	
CCn1c2ccccc2c2cc([N+](=O)[O-])ccc21	inactive	

Compound	Potency	activity change, negative = cytotoxicity
O=C1c2ccccc2C(=O)N1SC1CCCCC1	48.9 µM (active) and 49 µM (active)	
CCC(=O)OC(=O)CC	43.3 µM (active)	
CCOc1ccc2ccccc2c1C(=O)N[C@@H]1C(=O)N2[C@@H]1SC(C)(C)[C@@H]2C(=O)O	inactive	
CCCCCCCCCCCCCC[N+](C)(C)C	10.6 µM (active) and 15.5 µM (active) and 21.3 µM (active)	
C=Cc1cccc(C)c1	inactive	
O=C1CCc2ccc(OCCCCN3CCN(c4cccc(Cl)c4Cl)CC3)cc2N1	23.9 µM (active)	
CC(=O)c1ccc(C(C)=O)cc1	inactive	
O=C1CCc2cc(OCCCCc3nnnn3C3CCCCC3)ccc2N1	inactive	
Cc1cccc(C(=O)O)c1O	inactive	
Cc1ccc(C(C)C)cc2c(C)ccc1-2	inactive	
CCN1C(=O)c2ccccc2C1Nc1ccc(OCCN2CCCCC2)cc1 (stereo not given)	inactive	
COc1ccc2c(c1)c(CC(=O)OC/C=C(\C)CC/C=C(\C)CCC=C(C)C)c(C)n2C(=O)c1ccc(Cl)cc1	inactive	
O=C(c1ccc(O)c(O)c1)c1ccc(O)cc1O	inactive	
C[C@@H](O)[C@H](N)C(=O)O		1.63% [at 15.8 µM] (inactive)
COc1ccc(-c2coc3cc(O)ccc3c2=O)cc1	inactive	
CCCCCC(C)OC(=O)COc1ccc(Cl)c2cccnc12 (stereo not given)	11 µM (active)	
Cc1cc(-c2ccc(N=Nc3cc(S(=O)(=O)O)c4ccccc4c3N)c(C)c2)ccc1N=Nc1cc(S(=O)(=O)O)c2ccccc2c1N	inactive	
CCCCOC(=O)CO	inactive	
O=C(O)Cc1ccccc1Nc1c(Cl)cccc1Cl	inactive	
Nc1cc(Cl)c(O)c(Cl)c1	inactive	
